Assay outcomes (PubChem BioAssay)
PLK1 PBD block: qHTS for Inhibitors of PLK1-PDB (polo-like kinase 1 - polo-box domain): Primary Screen | Serine/threonine-protein kinase PLK1 (Homo sapiens), P53350 | Plk1 PBD binding of FITC phosphopeptide, fluorescence polarization | Potency, µM, for inactives: max response, negative = inhibition, hits mostly inhibitors | 2.8% of 360,000 active; note: potency is the fitted concentration of half-maximal effect; series mostly up to about 57 µM; % is set by controls: 0 for no effect and ±100 for the full control effect; nearly all actives have a fitted effect of over 65% in size
G9a inh: qHTS Assay for Inhibitors of Histone Lysine Methyltransferase G9a. Histone-lysine N-methyltransferase EHMT2 (Homo sapiens), Q96KQ7. G9a H3K9 monomethylation, AlphaScreen, 2 h. Potency, µM (titrated, usually from 102 µM), inactives show top-dose activity, negative = inhibition, usual class: inhibitors. 8.8% of 350,000 active. AID 504332, 2011; note: potency is the fitted concentration of half-maximal effect; % is set by controls: 0 for no effect and ±100 for the full control effect; nearly all actives have a fitted effect of over 75% in size
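Step 1: enzyme (final 20 nM) with compound, 15 min RT. Step 2: substrate peptide 500 nM and SAM 20 uM, 2 h RT. Step 3: anti-H3K9me1 antibody and AlphaScreen beads, 10 min, then plate read.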
PI5P4K alpha inh: qHTS for Inhibitors of phosphatidylinositol 5-phosphate 4-kinase (PI5P4K); PI5P4Kalpha enzyme, ADP-Glo luminescence, 60 min; stronger effect = lower value; max response, %; 1.2% of 330,000 active; AID 652105, 2013; active = max response of -50% or lower; inconclusive = between -30% and -50%; inactive = -30% or higher; note: value at the top dose of about 77 µM; % is set by controls: 0 for no effect and ±100 for the full control effect
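Quantitative HTS of the MLSMR library against PI5P4Kalpha with substrate. ATP added last at 5 microM final; room temperature, 60 minutes. Remaining ATP depleted, ADP converted and read as luminescence.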
BAZ2B inh: qHTS Assay for Inhibitors of BAZ2B | AlphaScreen BAZ2B-H3K14Ac peptide displacement | Potency, µM (doses to about 114 µM), without a hit: top-dose activity change, negative = inhibition, most hits filed as inhibitors | 4.4% of 360,000 active; note: potency is the fitted concentration of half-maximal effect; % is set by controls: 0 for no effect and ±100 for the full control effect; nearly all actives have a fitted effect of over 60% in size
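AlphaScreen displacement: compounds (up to 110uM) incubated 30 min at room temperature with a preformed 50 nM BAZ2B/50 nM biotinylated H3K14Ac peptide complex in PBS pH 7.4 with Tween-20. Donor and acceptor beads at 10 ug/mL final added, 20 min light-protected before reading.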
HP1b binding inh: HTS for Inhibitors of HP1-beta Chromodomain Interactions with Methylated Histone Tails; Chromobox protein homolog 1 (Homo sapiens), P83916; AlphaScreen HP1-beta / biotin-H3K9me3 peptide binding; Potency, µM (highest dose often 114 µM), inactives show at the top dose activity change, negative = inhibition, hits mostly inhibitors; 0.56% of 390,000 active; AID 540317, 2011; note: potency is the fitted concentration of half-maximal effect; nearly all actives have a fitted effect of over 70% in size
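AlphaScreen: HP1-beta (50 nM) preformed 30 min with biotin-H3(1-18)K9me3 peptide (50 nM) in PBS pH 7.4, 0.01% Tween-20. Compound added for 30 min at RT, then streptavidin donor/nickel chelate acceptor beads (10 ug/mL) for 30 min.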
JMJD2A Tudor: qHTS Assay for Inhibitors of JMJD2A-Tudor Domain | Lysine-specific demethylase 4A (Homo sapiens), O75164 | AlphaScreen JMJD2A-Tudor / H3K4me3 peptide binding | Potency, µM (highest dose often 114 µM), inactives show top-dose activity change, negative = inhibition, hits mostly inhibitors | 4.4% of 390,000 active; note: potency is the fitted concentration of half-maximal effect; % is set by controls: 0 for no effect and ±100 for the full control effect; nearly all actives have a fitted effect of over 50% in size
An asterisk follows results filed as active; ? = inconclusive; nt = no result given; ! = not active in a repeat; [ ] = another dose, or the depositor's remark. An excerpt weighted towards active compounds, which were near 12% of everything screened. Unless noted, calls come from the whole dose curve; as a rule, active = well fitted curve in the direction sought with a large enough effect; inconclusive = small, poorly fitted or top-dose-only effect, or another doubt; inactive = no such curve, though single readings can be large; an effect the other way counts as inactive or inconclusive.

SMILES | PLK1 PBD block | G9a inh | PI5P4K alpha inh | BAZ2B inh | HP1b binding inh | JMJD2A Tudor
CCCOP(=O)(c1ccc(N(C)C)cc1)C(O)c1ccc(Cl)cc1Cl (centres undefined) | -18% | -8% | -5 | -27% | -16% | ?
COc1ccc(-n2c(O)c(/C=C/C=Nc3ccccc3)c(=O)[nH]c2=O)cc1 | 83% | -3%[59 µM] | 8 | -14% | 38% | -25%
O=C1NC(=S)N(c2ccc(Br)cc2)C(=O)/C1=C/N1CCN(C(=O)c2ccco2)CC1 | ? | 45µM* | ? | -33% | 4% | -29%
Fc1ccccc1CN1CCN(c2ccc(Cl)cc2)CC1 | -1% | 19%[2.33 µM] | -7 | -1% | 28% | -7%
COC(=O)C1=C(c2cccc(OCc3ccccc3)c2)C[C@@H]2CC[C@H]1N2C(=O)NCc1ccc(N(C)C)cc1 | -3% | -7%[2.33 µM] | 2 | 10µM* | ? | 20µM*
CC/C(=N\NC(=O)Nc1ccccc1)c1c(O)n(Cc2ccccc2)c(=O)[nH]c1=O | 0% | -22% | ? | -2% | 40% | -27%
CCCCn1c(O)c(C(CC)=NC(C)c2ccccc2)c(=O)[nH]c1=O (centres undefined) | -9% | 15% | nt | ? | 7% | -22%
COc1ccc(OC(=O)N(C)C[C@H]2OCc3cnnn3CCCC(=O)N([C@@H](C)CO)C[C@H]2C)cc1 | -7% | nt | -1 | nt | nt | nt
CCCCCCN1CCN(c2ccccc2Cl)CC1 | -12% | 6% | -2 | 71µM* | -19% | 56µM*
COc1cc(C(=O)NCCSc2c(-c3ccccc3)[nH]c3ccccc23)cc(OC)c1OC | nt | -7%[59 µM] | nt | -24% | 5% | ?
CCCC1(CCC)C(=O)NC(=NCc2ccccc2)NC1=O | ? | 45µM* | -5 | 3% | 1% | -10%
O=C(c1ccc2c(c1)N(Cc1c(F)cccc1Cl)C(=O)c1ccccc1S2)N1CCC2(CC1)OCCO2 | nt | -11%[59 µM] | nt | nt | -6% | ?
COCCCNC(=O)Cn1cc(/C=C2\C(=O)NC(=O)N(c3ccccc3F)C2=O)c2ccccc21 | ? | ? | -4 | -30% | 34% | -11%
CCOC(=O)[C@]12Cc3c(cc(OC)c(OC)c3OC)[C@H]1N(C(C)C)C(=O)c1ccccc12 | 13µM* | nt | -2 | nt | nt | nt
COc1ccc(OC)c(N2C(=O)NC(=O)C3(Cc4cc(C)ccc4N(C)C3)C2=O)c1 (centres undefined) | -9% | 8.9µM* | 1 | -3% | 11% | -29%
O=C(Nc1nnc(SCc2ccccc2Cl)s1)C1COc2ccccc2O1 (centres undefined) | -29% | -8%[59 µM] | 0 | -6% | 45% | -11%
c1ccc([Se]c2c(-c3ccccc3)[se]c3ccccc23)cc1 | nt | 85%[59 µM] | nt | nt | nt | nt
CN1CCCN(C(=O)COc2ccc(Br)cc2)CC1 | -6% | nt | 9 | -2% | 29% | -12%
COc1cc(CN2CC=C(c3ccc(F)cc3)CC2)cc(OC)c1 | 8% | nt | -5 | 2% | 49% | 6%
CC(=O)c1c(O)n(-c2cccc(Cl)c2)c(=O)[nH]c1=O (tested in a mixture with another compound) | -2% | 50µM* | 10 | -29% | 16% | -18%
CCCCc1nc2ccccc2c(=O)n1-c1cccc(OC)c1 | nt | -8%[59 µM] | nt | 6% | -7% | -8%
CC1=C(C(=O)O)N2C(=O)C(NC(=O)c3nn(C)cc3[N+](=O)[O-])C2SC1 (centres undefined) | 34µM* | 3.5µM* | -17 | 50µM* | 3% | ?
CN1C(=O)C(=Cc2ccc(OCC(=O)Nc3ccccc3)cc2)C(=O)N(C)C1=O | 7.5µM* | nt | -3 | -7% | 30% | -8%
Cc1nnc(N2CCC(C(=O)NCc3ccc(N(C)C)cc3)CC2)c2nn(-c3ccccc3)c(C)c12 | nt | -44%[59 µM] | nt | ? | -9% | ?
COc1ccc(OC)c(-n2c(O)c(C=NCCN3CCNCC3)c(=O)[nH]c2=S)c1 | -2% | -4% | 6 | -13% | 38% | -16%
SMILES | PLK1 PBD block | G9a inh | PI5P4K alpha inh | BAZ2B inh | HP1b binding inh | JMJD2A Tudor
CC1CCN(CC(=O)c2ccc3c(c2)OCCO3)CC1 | -3% | 4.5µM* | 5 | nt | ? | 5µM*
COc1ccc(CNCCc2ccc3c(c2)OCO3)cc1Br | -3% | 5µM* | -2 | 50µM* | -15% | 18µM*
CCN1C(=O)/C(=C/c2ccc(N(CC)CC)cc2OC)C(=O)NC1=S | 1.1µM* | 35µM* | ? | ? | 7% | -24%
COCCCOc1ccnc(CS(=O)c2nc3ccccc3[nH]2)c1C (centres undefined) | ? | 13µM* | ? | ? | 22µM* | 35µM*
Cc1cccc(CSc2nc3c(cc2C#N)CN(C)CC3)c1 | -1% | ? | nt | -1% | 19% | -24%
CCOc1ccc(CN(CCc2ccc3c(c2)OCO3)Cc2ccc(CC)cc2)cc1 | nt | ? | nt | 71µM* | -21% | 22µM*
COc1ccc2[nH]cc(CCN=C(NC(=O)c3ccccc3OC)Nc3nc(C)cc(C)n3)c2c1 | nt | ? | nt | 25µM* | -4% | ?
Cc1cccc(Cn2cccc(C(=O)Nc3nnc(C)s3)c2=O)c1 | nt | ? | nt | -16% | -6% | -7%
CCOP(=O)(Cc1cc(C(=O)CC)c(C)o1)OCC | -11% | 8.9µM* | -1 | -5% | 55% | 9%
O=c1c2ccccc2nc(-c2cccs2)n1-c1ccccc1 | -5% | 18% | -3 | -23% | 20% | 9%
Cn1c(=O)c(Oc2ccc(F)cc2)c(O)c2ccccc21 | -6% | ? | -3 | -2% | 26% | 1%
Nc1ccc(N2CCN(Cc3ccccc3Cl)CC2)c(Cl)c1 | -18% | ? | 4 | 45µM* | ? | -8%[11.4 µM]
O=C1NC(=O)N(CCc2ccc(F)cc2)C(=O)/C1=C/c1cccs1 | 1.1µM* | 3.2µM* | -74* | -33% | -4% | 56µM*
COP(=O)(OC)[C@@H](O)C(Cl)(Cl)Cl | nt | 31%[21.5 µM] | nt | nt | nt | nt
c1ccc2c(c1)OC[C@@H](C1=NCCN1)O2 | nt | 8%[21.5 µM] | nt | nt | nt | nt
COc1ccc(CN2C(=O)NC(=O)/C(=C\c3cc(OC)c(OC)c(OC)c3)C2=O)cc1 | 8.4µM* | ? | ? | ? | -24% | 50µM*
COc1cc2c(cc1OC)C(C(=O)N1CCC3(CC1)OCCO3)C(c1ccccc1F)N(C)C2=O (centres undefined) | -6% | 0.79µM* | 0 | 3% | 20% | 3%[57.1 µM]
COc1cccc(N2CCN(C(=O)C3CCCN(S(=O)(=O)c4ccc5c(c4)oc(=O)n5C)C3)CC2)c1 (centres undefined) | 0% | -7% | -2 | -14% | 8% | -19%
O=C1CN=C(c2ccccc2Cl)c2cc(Cl)ccc2N1Cc1cccc(Cl)c1 | nt | -19%[59 µM] | nt | -23% | 18% | -16%
CC1(C)C(O)CC(O)[C@]2(C)C1CC(=O)[C@]1(C)C2CC[C@@]2(C)C(c3ccoc3)OC(=O)C3OC321 (some centres undefined) | nt | 0%[2.33 µM] | nt | nt | nt | nt
